From PubChem BioAssay
OTUD3 block: human OTUD3 deubiquitinase inhibition. AID 1645858. 47,000 compounds, 0.7% hits. inhibition, % at 25 µM. purified OTUD3, Ub-rhodamine fluorescence, 2 h
Target sequence (Q5T2D3 whole entry, looked up): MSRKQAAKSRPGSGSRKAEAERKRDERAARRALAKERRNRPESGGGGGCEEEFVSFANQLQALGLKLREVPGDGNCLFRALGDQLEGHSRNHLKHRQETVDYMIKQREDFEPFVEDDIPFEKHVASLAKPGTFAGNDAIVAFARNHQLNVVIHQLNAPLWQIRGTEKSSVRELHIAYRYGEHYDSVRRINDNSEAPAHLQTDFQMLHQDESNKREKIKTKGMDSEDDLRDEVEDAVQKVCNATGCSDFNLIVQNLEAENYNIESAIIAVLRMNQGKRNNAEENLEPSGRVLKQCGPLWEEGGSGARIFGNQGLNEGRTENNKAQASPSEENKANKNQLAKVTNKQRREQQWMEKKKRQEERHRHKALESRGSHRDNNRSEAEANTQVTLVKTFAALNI
USP30 block: human USP30 deubiquitinase inhibition; Q70CQ3; purified USP30, Ub-rhodamine cleavage fluorescence; inhibition, % at 25 µM; 47,000 compounds, 5.3% hits
USP28 block: inhibitors of human USP28 deubiquitinase; purified USP28, Ub-rhodamine cleavage fluorescence, 30 min; inhibition, % at 25 µM; 47,000 compounds, 3% hits
USP17 inh: inhibitors of human USP17 deubiquitinase | inhibition, % at 50 µM | 47,000 compounds, 6.5% hits | purified USP17, Ub-rhodamine cleavage fluorescence, 3 h
Starred values were filed as active, the others as inactive; i = inactive; · = not tested or not shown. Shown are actives, neighbours in structure and some others; about 12% of the full set was active somewhere. Cut-off read from the data, not from the text of the source: active = inhibition above about 30%; inactive = the rest.

SMILES	OTUD3 block	USP30 block	USP28 block	USP17 inh
Cn1c(=O)n(CC(=O)Nc2ccc(F)c(Cl)c2)c(=O)c2ccccc21	6	5	0	2
COc1ccc(Cn2c3c(c(=O)[nH]c2=O)CN(C2CCCCC2)CN3)cc1	27	47*	9	43*
CC(C)(C)OC(=O)N1CCC[C@]2(CCC(=O)N2)[C@H]1c1ccc(F)cc1	16	31*	14	12
Cc1ccc(CNC(=O)c2cc(=O)nc3sc(N4CCCCCC4)nn23)cc1	11	31*	17	4
COc1cc(O)c2c(c1)C(=O)c1cc3c(c(O)c1C2=O)C(OC1OC(C)C(OC)C(O)C1OC)C(OC)C(C)(O)C3=O (centres undefined)	-149	i	-202	-160
O=C(NCc1ccco1)N1CCCn2nc(-c3cccnc3)cc2C1	-11	-56	-12	31*
CC1=CC(=O)C(C2=C(O)C(=O)C(C)=CC2=O)=C(O)C1=O	36*	20	46*	94*
O=C(CSc1nc2cc(C(F)(F)F)ccc2s1)NCC(=O)c1ccccc1	-8	0	5	91*
O=C(NCc1ccccc1F)Nc1ccccc1[N+](=O)[O-]	12	57*	25	73*
Cc1ccc(-c2nc(C(=O)Nc3ccc(F)cc3)cs2)n1C	-3	-25	-11	-9
O=C(Nc1cccc(C(F)(F)F)c1)c1ccccc1Cc1ccccc1	23	18	26	35*
O=C(O)C1=C(CSc2nnnn2CS(=O)(=O)O)CS[C@@H]2[C@H](NC(=O)[C@H](O)c3ccccc3)C(=O)N12	6	-22	3	-11
CSc1ccccc1NC(=O)c1ccc(N2CCOCC2)nn1	-1	5	-9	·
O=C1CC(c2ccco2)Cc2nc(N3CCc4ccccc4C3)ncc21 (centres undefined)	-1	·	·	44*
COc1ccccc1C(=O)N[C@@H](Cc1ccccc1)C(=O)NCc1cscn1	16	23	14	5
Cc1cccc(NC(=O)Cn2c(=O)n(CC(=O)NCCc3ccccc3)c(=O)c3ccccc32)c1C	12	48*	13	22
CCc1nc2c(NC(=O)Nc3cccc(C(=O)OC)c3)cccn2n1	-1	-3	50*	4
COc1cc(NC(=O)Nc2ccc(-c3nnc(-c4ccccc4)o3)cc2)cc(OC)c1OC	-1	0	-4	9
Cc1ccc2c(c1)c(=O)c(C(=O)c1ccccc1)cn2CC(=O)Nc1ccc(C)c(Cl)c1	8	26	6	6
O=C(COc1ccc(Cl)cc1)NCc1nnc(SCC(=O)N2CCN(c3ccccc3)CC2)o1	8	39*	5	41*
COCCn1c(C)cc(C(=O)c2sc(-c3c(N)n(C)c(=O)n(C)c3=O)nc2-c2ccccc2)c1C	21	27	23	35*
Cc1ccccc1-c1cc(C(=O)Nc2ccc(Br)c(Br)c2)c2ccccc2n1	-6	-25	-2	-9
Cc1nc(-c2noc(-c3ccncc3)n2)cn1CC(=O)NC1CCCC1	-2	0	-8	2
O=C(NC1CCCC1)c1ccc2c(=O)nc3c(-c4ccccc4)n[nH]n3c2c1	-15	-94	-32	-35
Cc1cccc(NS(=O)(=O)c2ccc3[nH]c(=O)cc(C(=O)O)c3c2)c1	18	-32	18	-28
SMILES	OTUD3 block	USP30 block	USP28 block	USP17 inh
C=C1CCC[C@]2(C)C[C@H]3OC(=O)C(CN4CCC(C(=O)OCC)CC4)[C@H]3CC12 (some centres undefined)	-3	4	-1	-2
O=C(Nc1ccncc1)N1CCC(CNc2nc(-c3cccnc3)nc3ccccc23)CC1	-11	-20	-11	-10
Cc1ccc(OCC(=O)Nc2c(C)nc3scc(C)n3c2=O)cc1	4	12	3	4
Cc1c(CN2CCc3c(nc(N4CCCC(C)C4)[nH]c3=O)C2)cnn1C (centres undefined)	-4	-13	-8	-1
O=C(Nc1ccc(Sc2cccc(C(F)(F)F)c2)cc1)c1ccc(F)cc1	-8	-20	-15	-14
Cc1nc(-c2ccc(NC(=O)N3CCN(c4ccccc4F)CC3)cc2)no1	-5	-8	0	0
Cc1ccccc1NC(=O)c1c(O)c2cnn(Cc3ccccc3)c2[nH]c1=O	2	-244	5	35*
CC(=O)c1cccc(NC(=O)c2sc(-c3ccccc3)nc2C)c1	8	17	33*	19
CC(CCc1ccccc1)NC(=O)COc1ccccc1-c1nnc(-c2ccccc2)o1 (centres undefined)	1	41*	6	31*
O=C(NCc1ccccc1Cl)c1nc(-c2ccc3[nH]ccc3c2)no1	-4	47*	18	49*
O=C(CNc1ccc(F)cc1F)Nc1ccc2c(c1)OC(F)(F)O2	-3	-7	49*	0
CCCCCSc1ncnc2c1sc1nc(C(C)C)c3c(c12)CCC3	-6	-14	-10	-27
Cc1ccc(CN2CCC(c3nc(-c4ccncc4)n[nH]3)CC2)o1	11	·	·	0
CC(C)c1nc2sc3c(SCC(=O)N4CCOCC4)ncnc3c2c2c1CCC2	-4	-9	35*	-24
COc1cc(OC)c2cc(C(=O)N[C@@H](Cc3ccccc3)C(=O)O)n(C)c2c1	0	0	5	36*
COc1cccc(-n2cnc3cc(C(=O)NCc4ccncc4)ccc3c2=O)c1	15	31*	8	25
Cc1ccc2[nH]c3c(=O)n(CC4CCCO4)cnc3c2c1 (centres undefined)	3	44*	-4	68*
COc1ccccc1CC(=O)Nc1ccc2nc(N3CCOCC3)cc(C)c2c1	11	11	11	0
COc1ccccc1OC(C)C(=O)Nc1ccc2nsnc2c1 (centres undefined)	17	25	22	32*
Cc1ccccc1Cc1nc(-c2ccnc(N3CCOCC3)c2)no1	9	13	32*	9
Cc1nn(-c2cccc(C(F)(F)F)c2)c2c1C(c1ccccc1)N1C=C(Cl)C=C(Cl)C1=N2 (centres undefined)	-3	-88	-10	35*
COc1ccc(Nc2cc(C(=O)NCc3cccnc3)c3ccccc3n2)cc1OC	-3	14	8	40*
Cc1nn(C)cc1C(=O)N1CCC2(CC1)CC1(CO2)Nc2ccccc2-n2cccc21 (centres undefined)	-20	-36	-20	38*
Cc1ccc(C(=O)Nc2ccc3c(c2)C(=O)N(C)c2ccccc2O3)cc1C	8	11	55*	4
Cc1ccc(N2CCCn3c2nc2c3c(=O)n(CCN3CCOCC3)c(=O)n2C)cc1	15	34*	17	16
NS(=O)(=O)c1cccc(NC(=O)COc2ccc(F)cc2Cl)c1	-60	-266	-78	-95
COc1ccc(CNC(=O)CN(C(=O)CCC(=O)Nc2ccccn2)c2ccc(OC)cc2)cc1	2	18	4	23
COc1cccc(CNC(=O)CN2CCC3(CC2)N=C(c2ccc(Cl)cc2)C(=O)N3)c1	6	13	2	·
COc1ccc(CC(=O)N2CCc3nc(C(N)=O)sc3CC2)cc1	4	-154	0	3
